# According to PubChem BioAssay (NCATS):
# Inconclusive results are not listed. A call without a number means that no potency is given here. The source made the active and inactive calls. Unless noted, the call rests on the fitted dose curve.
# Experiments:
# [1] = molecular target: Bile acid receptor (Homo sapiens) (UniProt Q96RI1); assay: qHTS assay for small molecule agonists of farnesoid X receptor signaling (AID 588527); conditions: HEK293T FXR-UAS-bla, beta-lactamase ratio, 16 h; activation: stronger effect = higher value
# Method in brief: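 Quantitative HTS used FXR-UAS-bla HEK293T cells with 16 h compound incubation at 37 C. EC50 values came from concentration-response curves normalized to chenodeoxycholic acid.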
# [2] = qHTS for Inhibitors of the Functional Ribonucleoprotein Complex (vRNP) of Lassa (LASV) Arenavirus: LASV Primary Screen - GLuc reporter signal (AID 1347082; calls by dose curve; tested in HEK293 reporter line; further: nearly all actives have a fitted effect of over 60% in size)
# [3] = qHTS for Inhibitors of the Functional Ribonucleoprotein Complex (vRNP) of Lassa (LASV) Arenavirus: Viability assay - alamar blue signal for LASV Primary Screen (AID 1347083; calls by dose curve; tested in HEK293 reporter line; further: nearly all actives have a fitted effect of over 80% in size)
# [4] = qHTS for Inhibitors of the Functional Ribonucleoprotein Complex (vRNP) of Lymphocytic Choriomeningitis Arenaviruses (LCMV): Viability assay - alamar blue signal for LCMV Primary Screen (AID 1347085; calls by dose curve; tested in HEK293 reporter line; further: nearly all actives have a fitted effect of over 80% in size)
# [5] = molecular target: Nucleoprotein (Lymphocytic choriomeningitis virus (strain Armstrong)) (UniProt P09992); assay: qHTS for Inhibitors of the Functional Ribonucleoprotein Complex (vRNP) of Lymphocytic Choriomeningitis Arenaviruses (LCMV): LCMV Primary Screen - GLuc reporter signal (AID 1347086); further: nearly all actives have a fitted effect of over 70% in size
# [6] = molecular target: Peroxisome proliferator-activated receptor delta (Homo sapiens) (UniProt Q03181); assay: qHTS assay for small molecule agonists of peroxisome proliferator-activated receptor delta signaling (AID 588534)
# Method in brief: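 Agonist-mode beta-lactamase reporter readout (CCF4 dye, 2 h at RT) after 18 h at 37 °C exposure to a titration; Hill-equation fitting gave EC50 and maximal response.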
# [7] = qHTS profiling of the MIPE4 collection as inhibitors of Plasmodium falciparum (3D7) proliferation (AID 743344; call rule not given here); conditions: P. falciparum 3D7 in erythrocytes, SYBR Green DNA fluorescence, 72 h; at 28.5 µM (top of the series) unless noted
# Method in brief: (§1)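 Parasite DNA was quantified by SYBR Green I fluorescence (ex 485, em 535 nm) after overnight lysis in saponin/Triton buffer at room temperature. Cultures at 0.3% parasitemia and 2.5% hematocrit were first exposed to compound for 72 h at 37 C; signals were normalised to artemisinin (0.29 uM) and vehicle wells.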
# [8] = qHTS profiling of the MIPE4 collection as inhibitors of Plasmodium falciparum (DD2) proliferation (AID 743345; call rule not given here); conditions: P. falciparum Dd2 in erythrocytes, SYBR Green DNA, 72 h; at 28.5 µM (top of the series) unless noted
# Method in brief: as §1
# [9] = molecular target: Ubiquitin carboxyl-terminal hydrolase 1 (Homo sapiens) (UniProt O94782); assay: Inhibitors of USP1/UAF1: Pilot qHTS (AID 504865; active means well fitted curve in the direction sought with a large enough effect; an effect the other way counts as inactive or inconclusive;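 further: rhodamine fluorescence freed from ubiquitin-rhodamine substrate followed over time; top concentration of the series differs between compounds; nearly all actives have a fitted effect of over 35% in size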)
# Method in brief: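 1nM USP1/UAF1 + cpd, 15 min RT; start w/ Ub-Rho 150nM final; kinetic FL 480/540 nm, 6 reads q60 s. Buffer 50mM HEPES pH 7.8, 0.5mM EDTA, 1mM TCEP, 0.01% Tween-20, 0.1 mg/ml BSA.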
# [10] = molecular target: DNA dC->dU-editing enzyme APOBEC-3G (Homo sapiens) (UniProt Q9HC16); assay: qHTS for inhibitors of Vif-A3G interactions: Validation (AID 588379; active means well fitted curve in the direction sought with a large enough effect; an effect the other way counts as inactive or inconclusive)
# Method in brief: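 Yellow fluorescence (Ex 488, Em 500-530) of Vif-coexpressing HeLa A3G-eYFP cells, scanned by Acumen cytometer, reports blocked A3G degradation. Cells plated at 700/well overnight at 37 deg C before compound addition, then a further overnight compound incubation at 37 deg C.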
# [11] = molecular target: Cytochrome P450 3A4 (Homo sapiens) (UniProt P08684); assay: qHTS Assay for Activators of Cytochrome P450 3A4 (AID 885; active means well fitted curve in the direction sought with a large enough effect; an effect the other way counts as inactive or inconclusive; further: nearly all actives have a fitted effect of over 65% in size)
# Method in brief: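 Using 20nM recombinant human CYP3A4 in potassium phosphate (200mM), substrate Luciferin-PPXE at 25uM, luminescent luciferin detection followed a 60-min RT NADPH reaction; data scaled to 57 uM ketoconazole.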
# [12] = Confirmation and Secondary Assay for Modulators of Hemoglobin Beta Chain Splicing at IVS2 654 locus (AID 910; active means well fitted curve in the direction sought with a large enough effect; an effect the other way counts as inactive or inconclusive;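 further: HeLa cells stably carrying EGFP split by mutant beta-globin IVS2-654 intron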)
# Method in brief: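 HeLa cells stably expressing EGFP interrupted by β-globin IVS2-654 intron, seeded overnight in Opti-MEM/2% FCS, then treated 2 days at 37 °C. Restored splicing read as total peak GFP intensity per well by laser scanning cytometry (488 nm excitation, 500–520 nm emission); 500 nM antisense PNA as control.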
# [13] = Confirmation and Secondary Assay for Modulators of Hemoglobin Beta Chain Splicing at IVS2 705 locus (AID 930; active means well fitted curve in the direction sought with a large enough effect; an effect the other way counts as inactive or inconclusive;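 further: HeLa cells stably expressing the EGFP-705 splicing reporter; GFP fluorescence per well restored by corrected splicing of the IVS2-705 intron in EGFP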)
# Method in brief: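 Stable HeLa line with EGFP disrupted by mutant beta-globin intron 2 (705). Overnight attachment, then 2 days of compound at 37C, 5% CO2. Signal: peak GFP intensity summed over objects 5-250 µm.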
# [14] = molecular target: Alpha-galactosidase (Coffea arabica) (UniProt Q42656); assay: Counterscreen for Glucocerebrosidase Inhibitors: qHTS Assay for Coffee Bean alpha-Galactosidase at pH 4.5 (AID 957; active means well fitted curve in the direction sought with a large enough effect; an effect the other way counts as inactive or inconclusive)
# Method in brief: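 Fluorogenic qHTS at pH 4.5 (citrate buffer with Tween-20): 2 nM enzyme, 80 uM 4-MU-alpha-galactoside substrate, compound titrated 0.7 nM to 77 uM, 20 min room temperature. Glycine/NaOH stop; 4-MU read Ex 365/Em 440; Hill-equation AC50 against no-enzyme and enzyme controls.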
# [15] = molecular target: Alpha-galactosidase (Coffea arabica) (UniProt Q42656); assay: Counterscreen for Glucocerebrosidase Inhibitors: qHTS Assay for Coffee Bean alpha-Galactosidase at pH 5.9 (AID 998; active means well fitted curve in the direction sought with a large enough effect; an effect the other way counts as inactive or inconclusive)
# Method in brief: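 Enzyme 2 nM + cpd (0.7 nM–77 uM titration) + 4-MU-alpha-Gal 80 uM, pH 5.9 citrate/Tween-20, RT 20 min, NaOH/glycine stop pH 10, fluor 365/440. Normalized to no-enzyme and full-activity controls; Hill-fit AC50.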
# [16] = Inducers of the Endoplasmic Reticulum Stress Response (ERSR) in human glioma: Validation (AID 504836; active means well fitted curve in the direction sought with a large enough effect; an effect the other way counts as inactive or inconclusive)
# Method in brief: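 Stably transfected U87-MG glioma cells carrying a GRP78-based luciferase sensor; 16 h compound incubation. Luminescence end-point read 10 min after Bright-Glo addition at room temperature.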
# [17] = qHTS profiling of the MIPE4 collection as inhibitors of Plasmodium falciparum (DD2) proliferation (Rep 2) (AID 743346; call rule not given here); conditions: P. falciparum Dd2 in erythrocytes, SYBR Green DNA, 72 h; at 28.5 µM (top of the series) unless noted
# Method in brief: as §1
# [18] = qHTS profiling of the MIPE4 collection as inhibitors of Plasmodium falciparum (HB3) proliferation (AID 743347; call rule not given here); conditions: P. falciparum HB3 in erythrocytes, SYBR Green DNA, 72 h; at 28.5 µM (top of the series) unless noted
# Method in brief: as §1
# Chain of Nucleoprotein (Lymphocytic choriomeningitis virus (strain Armstrong)) (P09992 whole entry, looked up): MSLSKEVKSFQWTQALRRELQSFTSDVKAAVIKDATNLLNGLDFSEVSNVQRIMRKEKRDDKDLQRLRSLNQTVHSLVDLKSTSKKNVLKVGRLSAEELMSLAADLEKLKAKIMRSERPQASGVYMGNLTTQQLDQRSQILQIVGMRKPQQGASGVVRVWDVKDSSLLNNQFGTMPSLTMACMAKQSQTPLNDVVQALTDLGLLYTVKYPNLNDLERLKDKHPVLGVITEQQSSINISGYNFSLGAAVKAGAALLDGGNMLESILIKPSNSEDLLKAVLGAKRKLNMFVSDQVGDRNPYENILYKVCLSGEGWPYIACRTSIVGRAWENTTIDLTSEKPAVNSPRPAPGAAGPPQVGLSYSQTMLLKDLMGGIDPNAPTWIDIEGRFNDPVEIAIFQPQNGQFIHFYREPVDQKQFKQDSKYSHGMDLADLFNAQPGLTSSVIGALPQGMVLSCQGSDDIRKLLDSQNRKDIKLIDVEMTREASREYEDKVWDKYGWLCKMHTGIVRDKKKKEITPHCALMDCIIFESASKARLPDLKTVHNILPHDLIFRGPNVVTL
# Chain of Peroxisome proliferator-activated receptor delta (Homo sapiens) (Q03181 whole entry, looked up): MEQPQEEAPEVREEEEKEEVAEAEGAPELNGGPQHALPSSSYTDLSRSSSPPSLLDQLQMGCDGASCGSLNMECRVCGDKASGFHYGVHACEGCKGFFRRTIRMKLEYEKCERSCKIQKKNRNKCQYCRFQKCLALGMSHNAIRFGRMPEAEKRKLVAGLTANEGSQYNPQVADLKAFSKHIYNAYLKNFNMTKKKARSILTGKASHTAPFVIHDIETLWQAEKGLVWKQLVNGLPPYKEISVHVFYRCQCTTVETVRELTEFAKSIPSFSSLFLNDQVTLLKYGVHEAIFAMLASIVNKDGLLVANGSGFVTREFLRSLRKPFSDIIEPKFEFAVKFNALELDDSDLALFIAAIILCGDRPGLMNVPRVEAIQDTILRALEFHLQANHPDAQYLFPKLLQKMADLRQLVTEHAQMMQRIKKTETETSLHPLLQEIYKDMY
# Chain of Bile acid receptor (Homo sapiens) (Q96RI1 whole entry, looked up): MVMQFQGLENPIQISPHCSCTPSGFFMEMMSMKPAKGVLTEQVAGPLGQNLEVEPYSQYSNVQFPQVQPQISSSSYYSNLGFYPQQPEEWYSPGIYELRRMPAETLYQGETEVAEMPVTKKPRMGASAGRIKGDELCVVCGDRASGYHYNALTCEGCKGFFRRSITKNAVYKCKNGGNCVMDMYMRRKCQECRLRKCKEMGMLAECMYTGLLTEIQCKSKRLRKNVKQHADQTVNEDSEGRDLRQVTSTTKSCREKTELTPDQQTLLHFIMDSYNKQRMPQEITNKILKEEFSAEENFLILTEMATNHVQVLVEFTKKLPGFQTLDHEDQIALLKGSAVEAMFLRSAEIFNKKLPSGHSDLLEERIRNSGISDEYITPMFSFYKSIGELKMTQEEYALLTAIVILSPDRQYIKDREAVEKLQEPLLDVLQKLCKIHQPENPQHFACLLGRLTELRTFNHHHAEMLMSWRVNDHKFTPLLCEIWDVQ
# Chain of Ubiquitin carboxyl-terminal hydrolase 1 (Homo sapiens) (O94782 whole entry, looked up): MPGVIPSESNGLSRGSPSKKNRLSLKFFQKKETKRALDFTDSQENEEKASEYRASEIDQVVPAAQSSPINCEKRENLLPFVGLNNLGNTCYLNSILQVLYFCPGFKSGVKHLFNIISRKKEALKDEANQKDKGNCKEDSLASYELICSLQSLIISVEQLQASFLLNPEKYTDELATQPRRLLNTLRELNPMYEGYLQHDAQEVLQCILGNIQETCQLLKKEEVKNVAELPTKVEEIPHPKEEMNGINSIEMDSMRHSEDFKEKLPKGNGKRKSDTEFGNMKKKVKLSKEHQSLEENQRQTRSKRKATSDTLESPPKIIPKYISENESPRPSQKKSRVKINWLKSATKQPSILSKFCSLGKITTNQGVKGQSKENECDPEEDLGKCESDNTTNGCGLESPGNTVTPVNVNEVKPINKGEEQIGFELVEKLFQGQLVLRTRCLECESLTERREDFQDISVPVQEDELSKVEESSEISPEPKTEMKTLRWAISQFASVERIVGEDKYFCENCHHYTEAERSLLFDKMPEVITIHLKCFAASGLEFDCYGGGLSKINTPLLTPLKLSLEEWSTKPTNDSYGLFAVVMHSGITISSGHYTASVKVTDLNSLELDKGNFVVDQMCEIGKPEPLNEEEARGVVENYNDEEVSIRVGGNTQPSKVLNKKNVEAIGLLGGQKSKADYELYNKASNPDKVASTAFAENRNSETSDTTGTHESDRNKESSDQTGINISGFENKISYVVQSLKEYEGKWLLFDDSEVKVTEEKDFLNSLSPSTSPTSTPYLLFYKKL
# Chain of Alpha-galactosidase (Coffea arabica) (Q42656 whole entry, looked up): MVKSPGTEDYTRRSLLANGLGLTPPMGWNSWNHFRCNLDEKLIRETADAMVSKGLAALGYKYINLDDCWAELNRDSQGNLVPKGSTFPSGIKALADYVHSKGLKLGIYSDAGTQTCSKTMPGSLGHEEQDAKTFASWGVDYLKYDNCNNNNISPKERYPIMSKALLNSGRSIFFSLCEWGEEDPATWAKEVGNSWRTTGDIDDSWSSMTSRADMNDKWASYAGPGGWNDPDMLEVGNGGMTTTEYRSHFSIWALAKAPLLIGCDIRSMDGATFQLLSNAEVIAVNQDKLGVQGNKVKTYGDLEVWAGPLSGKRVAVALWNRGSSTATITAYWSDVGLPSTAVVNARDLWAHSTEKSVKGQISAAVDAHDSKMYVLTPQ
# Chain of DNA dC->dU-editing enzyme APOBEC-3G (Homo sapiens) (Q9HC16 whole entry, looked up): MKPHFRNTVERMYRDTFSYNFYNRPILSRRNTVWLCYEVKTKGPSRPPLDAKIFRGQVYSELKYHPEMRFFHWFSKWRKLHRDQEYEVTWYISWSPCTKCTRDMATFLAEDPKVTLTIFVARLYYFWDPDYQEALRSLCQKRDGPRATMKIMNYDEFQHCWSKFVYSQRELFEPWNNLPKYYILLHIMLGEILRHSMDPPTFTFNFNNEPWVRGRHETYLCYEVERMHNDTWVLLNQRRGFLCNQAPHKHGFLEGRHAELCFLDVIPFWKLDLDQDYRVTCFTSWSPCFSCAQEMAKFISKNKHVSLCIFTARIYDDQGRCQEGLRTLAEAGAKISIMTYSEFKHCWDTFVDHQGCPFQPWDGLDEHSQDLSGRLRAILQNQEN
# Chain of Cytochrome P450 3A4 (Homo sapiens) (P08684 whole entry, looked up): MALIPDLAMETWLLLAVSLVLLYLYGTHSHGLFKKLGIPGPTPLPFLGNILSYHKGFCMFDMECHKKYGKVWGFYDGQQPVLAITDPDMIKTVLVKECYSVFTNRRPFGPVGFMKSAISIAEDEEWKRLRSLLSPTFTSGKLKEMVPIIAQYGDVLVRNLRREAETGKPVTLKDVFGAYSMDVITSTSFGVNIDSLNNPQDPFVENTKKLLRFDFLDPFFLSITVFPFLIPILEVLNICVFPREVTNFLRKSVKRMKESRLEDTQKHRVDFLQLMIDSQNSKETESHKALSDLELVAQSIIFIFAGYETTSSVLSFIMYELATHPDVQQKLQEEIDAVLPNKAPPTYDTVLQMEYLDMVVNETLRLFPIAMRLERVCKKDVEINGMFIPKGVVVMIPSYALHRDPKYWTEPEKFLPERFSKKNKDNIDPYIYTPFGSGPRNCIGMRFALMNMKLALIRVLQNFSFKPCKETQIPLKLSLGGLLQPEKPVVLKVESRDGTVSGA
compound,measurement,setting,value
CCCCCCCCCCCCCc1ccccc1,activation,[1],-1.99% (inactive)
same,Potency,[2],inactive
same,Potency,[3],inactive
same,Potency,[4],inactive
same,Potency,[5],inactive
CS(C)=O,Potency,[6],inactive
same,Potency,[2],inactive
same,Potency,[3],inactive
same,Potency,[4],inactive
same,Potency,[5],inactive
CCC(CC)[C@H](NC(C)=O)[C@@H]1[C@H](O)[C@@H](C(=O)O)C[C@@H]1N=C(N)N,"parasite growth, % of DMSO control",[7],81.5%
same,"parasite growth remaining, % of DMSO control (lower = more inhibition)",[8],98.5%
same,Potency,[2],inactive
same,Potency,[3],inactive
same,Potency,[4],inactive
same,Potency,[5],inactive
CC=O,Potency,[6],inactive
same,Potency,[2],inactive
same,Potency,[3],inactive
same,Potency,[4],inactive
same,Potency,[5],inactive
NCCO/C=C/[C@H](N)C(=O)O,Potency,[6],inactive
same,Potency,[2],inactive
same,Potency,[3],inactive
same,Potency,[4],inactive
same,Potency,[5],inactive
CCCC/C=C\CCCCCCCCCC=O,Potency,[6],inactive
same,Potency,[2],inactive
same,Potency,[3],inactive
same,Potency,[4],inactive
same,Potency,[5],inactive
CC(=O)c1ccccn1,Potency,[6],inactive
same,Potency,[2],inactive
same,Potency,[3],inactive
same,Potency,[4],inactive
same,Potency,[5],inactive
C1CCC2(CCCCO2)OC1,Potency,[6],inactive
same,Potency,[2],inactive
same,Potency,[3],inactive
same,Potency,[4],inactive
same,Potency,[5],inactive
O=CN1CCCCC1C1CC[C@H]2CCCCN2C1 (stereo not given in full),Potency,[9],inactive
same,Potency,[10],inactive
same,Potency,[2],inactive
same,Potency,[3],inactive
same,Potency,[4],inactive
same,Potency,[5],inactive
C=CCSSCC=C,Potency,[11],inactive
same,Potency,[12],inactive
same,outcome,[13],inactive
same,Potency,[9],inactive
same,Potency,[2],inactive
same,Potency,[3],inactive
same,Potency,[4],inactive
same,Potency,[5],inactive
O=Nc1ccc2oc(=O)ccc2c1,outcome,[14],inactive
same,outcome,[15],inactive
same,outcome,[16],inactive
same,Potency,[2],inactive
same,Potency,[3],inactive
same,Potency,[4],inactive
same,Potency,[5],inactive
CCCCC(CC)CO (stereo not given),Potency,[6],inactive
same,Potency,[2],inactive
same,Potency,[3],inactive
same,Potency,[4],inactive
same,Potency,[5],inactive
OCCO,activation,[1],1.31% (inactive)
same,Potency,[2],inactive
same,Potency,[3],inactive
same,Potency,[4],inactive
same,Potency,[5],inactive
CC(=O)N[C@H]1[C@@H]([C@H](O)[C@H](O)CO)OC(C(=O)O)=C[C@@H]1N=C(N)N,"parasite growth, % of DMSO control",[7],96.2%
same,"parasite growth remaining, % of DMSO control (lower = more inhibition)",[8],100%
same,"parasite growth, % of control (lower = inhibition)",[17],142%
same,"growth, % of control",[18],100%
same,Potency,[2],inactive
same,Potency,[3],inactive
same,Potency,[4],inactive
same,Potency,[5],inactive
